Source: PubChem BioAssay
Pf gametocyte = kills late stage P. falciparum gametocytes; inhibition, % at 10.9 µM; P. falciparum stage V gametocytes, ATP luminescence, 24 h; actives 0.065% (n = 150,000);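 active = inhibition above the mean plus 3 SD of compounds within the control limits, set per campaign, cut at about 38% in these data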;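 also: 0% = DMSO wells and 100% = medium only without gametocytes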
EP2 mod = modulates human prostaglandin E2 receptor EP2 signaling | induction, % at 25 µM | EP2-expressing cells, cAMP HTRF FRET, PGE2 co-stimulation | actives 0.83% (n = 260,000) | P43116;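 active = compounds whose cAMP rise, as percent of the full-agonist control response, exceeds 60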;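 also: rat C6 glioma line stably carrying human EP2 under a CMV promoter; the protocol text gives 20 µM as final concentration; 100% = response of wells given 1 µM PGE2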
Target sequence (P43116 whole entry, looked up): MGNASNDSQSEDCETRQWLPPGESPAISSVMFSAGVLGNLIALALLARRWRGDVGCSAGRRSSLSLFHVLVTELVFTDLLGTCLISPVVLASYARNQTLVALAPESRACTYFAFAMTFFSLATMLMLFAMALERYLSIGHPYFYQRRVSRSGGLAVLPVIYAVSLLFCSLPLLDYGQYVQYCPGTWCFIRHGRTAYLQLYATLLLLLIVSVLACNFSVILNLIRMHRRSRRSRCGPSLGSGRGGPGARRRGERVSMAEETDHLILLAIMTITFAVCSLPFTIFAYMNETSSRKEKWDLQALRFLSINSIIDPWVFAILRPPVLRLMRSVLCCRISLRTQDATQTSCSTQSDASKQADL
PGE2 EP2 inh = blocks the human prostaglandin E2 receptor EP2; P43116; C6 glioma cells expressing human EP2, cAMP TR-FRET; cells stimulated with saturating PGE2; inhibition, % at 25 µM; actives 0.52% (n = 260,000); AID 1422;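 active = percent inhibition above 40 after rounding to a whole number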;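 also: rat C6 glioma host cells with rolipram phosphodiesterase inhibitor present; the protocol text gives 20 µM as final concentration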
Furin inhibitor = human furin inhibition. P09958. purified furin, fluorogenic substrate cleavage. inhibition, % at 20 µM or 30 µM. actives 0.061% (n = 220,000); in the data active = inhibition above about 25%
HSV augment = increases HSV replication in cells. maximum fold increase. actives 0.005% (n = 220,000). HSV replication augmentation in cells, fold increase; in the data active = maximum fold increase above about 1.5; tested in PC3 cells
The depositor's hits bear a star; i = inactive; / = not tested or not shown. Compounds with a hit are over-represented: about 1.4% of the library has one in this group of screens.

SMILES	Pf gametocyte	EP2 mod	PGE2 EP2 inh	Furin inhibitor	HSV augment
CCOc1ccc2[nH]c(=O)c(CN(CCc3ccccc3)Cc3nnnn3C3CCCCC3)cc2c1	/	62.1*	2.5	/	/
CSC1=N/C(=C\c2cccc(F)c2)C(=O)S1	/	11.9	12.6	-14.8	i
COc1nc(C)ccc1-c1noc(-c2ccccn2)n1	/	1.1	4.4	28.5*	i
C=CCOCCN1C(=O)C2C3C=CC(C2C1=O)C1C2C(=O)N(CCOCC=C)C(=O)C2C31 (centres undefined)	2.9	4.2	1.3	-14.1	i
O=C(NC1CCCC1)C1CC1c1ccccc1 (centres undefined)	/	-0.7	5.0	25.4*	i
CNC(=S)NNC(=O)c1ccccc1Br	-3.5	22.7	6.7	-23.7	i
Clc1ccc(OCc2nn3c(-c4ccco4)nnc3s2)c(Cl)c1	14.1	5.1	6.5	-12.9	i
CC(=O)c1c(C)[nH]c(C(=O)Nc2nc(-c3ccc(Cl)cc3)cs2)c1C	/	-52.5	40.6*	-16.4	i
O=C(O)C(Cc1c[nH]c2ccccc12)N1CCS(=O)(=O)CC1 (centres undefined)	-6.5	27.8	4.8	-8.5	i
OCc1cc(C(O)CNCCCCCCOCCCCc2ccccc2)ccc1O (centres undefined)	/	69.2*	17.5	/	i
Cc1c(-c2ccccc2)oc2c(C(=O)N3CCN(c4ccccc4F)CC3)cccc2c1=O	-8.9	31.4	3.8	-5.8	i
O=[N+]([O-])c1ccc(Cl)c(CNc2ncnc3c2ncn3[C@@H]2CCCCO2)c1	/	13.3	42.9*	/	/
Clc1ccc(CSc2ncnc3c2ncn3[C@@H]2CCCCO2)cc1	/	-3.2	44.5*	/	/
CCC(C)(C)n1nnnc1C(c1cc2cc(C)cc(C)c2[nH]c1=O)N1CCCC(C)C1 (centres undefined)	/	85.8*	10.3	/	/
COC(=O)c1cc2nc(-c3ccccc3)cc(C)n2n1	-28.9	4.1	11.1	-21.2	i
CCC(=O)N(CCc1ccccc1)Cc1cc2cc3c(cc2[nH]c1=O)OCO3	/	-11.8	10.9	-8.4	i
CCn1nnc(NC(=O)c2ccc(-c3ccccc3[N+](=O)[O-])o2)n1	20.4	-15.7	5.5	-19.0	i
CCOC(=O)Cn1nc(C)c(NC(=O)COc2ccc(F)cc2F)c1C	/	10.0	10.3	-28.5	i
N#Cc1ccc(C23CC4(C2)[C@H](CN(Cc2ccc(-c5ccccc5)cc2)[C@@H]4c2ccccc2)C3c2ccc(C(F)(F)F)cc2)cc1 (some centres undefined)	/	19.0	7.1	1.2	i
O=C(Nc1ccc(OC(F)(F)F)cc1)Nc1cccnc1	8.1	-15.1	10.6	-12.4	i
CCOc1ccc(OCC)c(NC(=O)CN2CCN(c3ccccc3OC)CC2)c1	/	9.3	21.3	/	/
O=S(=O)(c1ccc(NC(=S)Nc2ccc3c(c2)OCO3)cc1)N1CCOCC1	26.1	-6.8	4.7	5.8	i
CC(=O)c1cccc(NC(=O)c2ccc(-c3ccccc3[N+](=O)[O-])o2)c1	-2.1	-69.4	47.0*	-4.3	i
O=C(O)c1cc([N+](=O)[O-])ccc1N1CCCCC1	/	22.1	6.2	-13.9	i
Cc1ccc(NN2C(=O)C=C(c3ccc(Cl)cc3)C2=O)cc1	-8.7	-32.6	40.2*	-23.4	i
SMILES	Pf gametocyte	EP2 mod	PGE2 EP2 inh	Furin inhibitor	HSV augment
C[C@@H]1OC(O[C@H]2[C@H](OC(=O)[C@]34CCC(C)(C)CC3C3=CCC5[C@@]6(C)CC[C@H](OC7O[C@@H](C)[C@H](O[C@@H]8OC[C@@H](O)[C@H](O)[C@H]8O)[C@@H](O)[C@H]7O)C(C)(C)C6CC[C@@]5(C)[C@]3(C)CC4O)OC[C@H](O)[C@H]2O)[C@H](O)[C@H](O)[C@H]1O[C@@H]1O[C@H](CO)[C@@H](O)[C@H](O)[C@H]1O (some centres undefined)	/	-25.4	107.7*	/	/
Cc1cccc(-c2nnc3n2N=C(c2ccccc2)CS3)c1	3.6	63.3*	5.5	-21.8	i
Nc1nc(-c2ccccn2)nc(N)c1Cc1c(F)cccc1Cl	4.8	-32.7	5.1	-6.9	i
COc1ccc(CN2CCC(C(=O)N3CCN(c4ccccc4F)CC3)CC2)cc1OC	/	2.1	12.7	-12.0	i
C[N@@+]1(CCC(=O)c2ccccc2)CC[C@H]2CC[C@H](C2)C1	/	-5.6	14.8	/	/
S=C(NCCCN1CCOCC1)NC1CCCC1	-0.5	3.4	92.5*	-7.5	i
O=C(N/N=C/c1cn(-c2cccs2)nc1-c1ccccc1)c1ccc(O)cc1	2.1	-37.6	41.5*	-18.5	i
Brc1ccc(-c2nn3c(-c4ccco4)nnc3s2)o1	-8.2	33.2	42.7*	-21.0	i
O=C(O)CCCN1C(=O)/C(=C/C=C/c2ccco2)SC1=S	-26.6	74.5*	10.9	-5.5	i
CC(=O)Oc1ccc(N(c2ccccc2)S(=O)(=O)c2ccc(C)cc2)cc1	0.3	60.5*	8.7	-19.7	i
O=C(O)C1OC2OC3(CCCCC3)OC2C2OC3(CCCCC3)OC12 (centres undefined)	/	8.6	7.9	0.2	i
O=C(N/N=C\c1cccnc1)c1cc(-c2ccc(Cl)s2)[nH]n1	/	-57.4	11.0	-29.1	i
